Test results from PubChem BioAssay (Tox21).
Records with an inconclusive call do not appear. Active and inactive are the calls of the source. Calls follow the shape of the full dose curve.

The molecules below were run against Beta-2 adrenergic receptor (Homo sapiens) (UniProt P07550) (assay: Adrenergic beta2 receptor (ADRB2) small molecule antagonists, cell-based qHTS assay (AID 1963592; also: nearly all actives have a fitted effect of over 50% in size)). Conditions: CHO-ADRB2 cells, isoproterenol-stimulated cAMP HTRF ratio, 0.5 h; series mostly up to 92.4 µM; activity change, negative = inhibition: at the top concentration.
Text: U.S. Tox21 Program National Center for Advancing Translational Sciences [NCATS] Division of Preclinical Innovation [DPI] U.S. Environmental Protection Agency [EPA] National Institutes of Environmental Health Sciences [NIEHS] National Toxicology Program [NTP] U.S. Food and Drug Administration [FDA] Tox21 Assay Overview: Beta adrenergic receptors (Beta-ARs) belong to the G-protein coupled receptor (GPCR) superfamily, includes three subtypes - beta1, beta2, and beta3. Beta1-AR is the predominant receptor subtype expressed in the heart, and beta2-AR is expressed in the kidney, lung, blood vessel and in the heart, and beta3 is found in the adipocytes. Beta1 and 2 ARs couple to Gs protein and elevate cyclic adenosine mono phosphate (cAMP), which activates protein kinase A and leads to the downstream signaling responsible for the physiological actions. Beta-AR agonists or antagonists are the most prescribed therapeutic agents for heart failure and asthma, and these were one of the first target receptors for the rational drug design. Tox21 10K compound library was screened using the cAMP-Gs dynamic assay (Cisbio Bioassays, Shelton, CT) to identify agonists/antagonists of the Gs-coupled human adrenergic, beta2 receptor (ADRB2) in the CHO-ADRB2 cell line (Codex BioSolutions, Inc. Gaithersburg, MD), which stably over-expresses ADRB2. The principle of cAMP-Gs dynamic assay is based on HTRF technology, which facilitates the fluorescence resonance energy transfer (FRET) between donor Europium cryptate and acceptor d2-labeled cAMP. The cAMP generated within cells competes with the red acceptor, d2-labled cAMP, for binding to the monoclonal anti-cAMP-cryptate (Europium donor). An increase in intracellular cAMP leads to the disruption of FRET signal, and the signal is inversely proportional to the cAMP concentration. Propranolol HCl (Sigma-Aldrich, St. Louis, MO) was used as a positive control in the screening.
Tox21 Assay Protocol Summary: CHO-ADRB2 cells were dispensed at 1,000/well in 4uL assay medium into white/solid 1536-well plates (Greiner Bio-One North America Inc., Monroe, NC) using a Multidrop Combi dispenser (ThermoFisher Scientific, Waltham, MA). The assay plates were incubated at 37C and 5% CO2 for an overnight (18-20hr). Then positive control and test compounds dissolved in DMSO were transferred to the assay plates at 23nL using a Pintool station (Wako, San Diego, CA). Following the compound and positive control transfer, 1uL agonist-stimulation mix containing 1nM Isoproterenol HCl, 100uM IBMX and 25uM Ro-20-1724 was added to each well of the assay plates using BioRAPTR Flying Reagent Dispenser (FRD, Beckman Coulter, Brea, CA). The assay plates were incubated at room temperature for 0.5hr. Then 2.5ul each d2-labled cAMP and anti-cAMP-cryptate solutions were added separately to each well of the assay plates using an FRD and the assay plates were incubated at room temperature for 1hr. The fluorescence signal was measured at two different wavelengths (665nm and 615nm) using an Envision plate reader (Perkin Elmer, Shelton, CT). Data were expressed as the ratio of 665 nm/615 nm.
% is scaled to controls: 0 for no effect and ±100 for the full control effect.

Sequence of Beta-2 adrenergic receptor (Homo sapiens) (P07550 whole entry, looked up): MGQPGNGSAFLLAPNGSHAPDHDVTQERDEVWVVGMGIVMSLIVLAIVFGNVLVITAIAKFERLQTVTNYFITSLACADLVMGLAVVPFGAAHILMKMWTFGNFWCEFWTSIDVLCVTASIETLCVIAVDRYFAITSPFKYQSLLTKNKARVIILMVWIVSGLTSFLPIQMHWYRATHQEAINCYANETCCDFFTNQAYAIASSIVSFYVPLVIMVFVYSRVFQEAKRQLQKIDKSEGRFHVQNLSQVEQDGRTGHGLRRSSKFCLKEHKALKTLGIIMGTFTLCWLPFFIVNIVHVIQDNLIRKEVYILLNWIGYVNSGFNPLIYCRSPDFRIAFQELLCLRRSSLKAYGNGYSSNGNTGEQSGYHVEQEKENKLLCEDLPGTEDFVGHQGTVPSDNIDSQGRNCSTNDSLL

| SMILES | activity change, negative = inhibition |
| --- | --- |
| CC(=O)C1C(=O)C=C(C)OC1=O (stereo not given) | 6.22% (inactive) |
| CN1[C@@H]2CC[C@H]1CC(OC(=O)C(O)c1ccccc1)C2 (stereo not given in full) | -5.25% [at 42.5 µM] (inactive) |
| CCCC(=O)O[C@]1(C(=O)CC)CC[C@H]2[C@@H]3CCC4=CC(=O)CC[C@]4(C)[C@H]3[C@@H](O)C[C@@]21C | -15.4% [at 42.5 µM] (inactive) |
| CCCc1ccc(O)c(OC)c1 | 5.76% (inactive) |
| Cc1nc2ccc(Cl)cc2[nH]1 | -5.95% (inactive) |
| Cc1cccc(C(C)(C)C)c1O | 1.6% (inactive) |
| C[C@@H]1CC[C@@]2(OC1)O[C@H]1C[C@H]3[C@@H]4CC[C@H]5C[C@@H](O)CC[C@]5(C)[C@H]4CC(=O)[C@]3(C)[C@H]1[C@@H]2C | -3.89% [at 8.39 µM] (inactive) |
| Cc1cccc2nccnc12 | 4.35% (inactive) |
| CNC(=O)c1ccccc1 | -5.99% (inactive) |
| NS(=O)(=O)c1cc2c(cc1Cl)NC(C(Cl)Cl)NS2(=O)=O (stereo not given) | -0.779% [at 42.5 µM] (inactive) |
| CCC=CC#N | -7.32% (inactive) |
| O=C(O)c1cccc(Oc2ccccc2)c1 | 3.08% (inactive) |
| CN(Cc1cc(Br)cc(Br)c1N)C1CCCCC1 | 3.33% [at 42.5 µM] (inactive) |
| C=CC(=O)OCC1CCCO1 (stereo not given) | -6.38% (inactive) |
| CCC(CO)(CO)[N+](=O)[O-] | -0.0122% (inactive) |
| Cn1c(N)c(N=O)c(=O)n(C)c1=O | -1.75% (inactive) |
| Cc1cc(C(C)(C)C)cc(C)c1CC1=NCCN1 | 2.42% [at 42.5 µM] (inactive) |
| Cc1cc(N)c(S(=O)(=O)O)cc1Cl | -11% (inactive) |
| CNc1c2c(nn1C)CCCC2 | -7.59% [at 42.5 µM] (inactive) |
| Cc1cccc(C)c1C | 1.73% (inactive) |

| SMILES | activity change, negative = inhibition |
| --- | --- |
| CCC(=O)Oc1ccc2c(c1)CC[C@@H]1[C@@H]2CC[C@@]2(C)[C@H]1C[C@@H](OC(=O)CC)[C@@H]2OC(=O)CC | 10.6% [at 42.5 µM] (inactive) |
| CCCCS(=O)(=O)N[C@@H](Cc1ccc(OCCCCC2CCNCC2)cc1)C(=O)O | 4.98% [at 42.5 µM] (inactive) |
| N#CSCC(=O)O | -1.98% [at 42.5 µM] (inactive) |
| CCCC1CCCC(=O)O1 (stereo not given) | 2.02% (inactive) |
| CC/C=C\CCOC(C)=O | 0.311% (inactive) |
| CC(=O)[C@H]1CC[C@H]2[C@@H]3C=CC4=CC(=O)CC[C@@]4(C)[C@@H]3CC[C@]12C | 0% [at 42.5 µM] (inactive) |
| Nc1cc(C(F)(F)F)ccc1S | 5.7% [at 42.5 µM] (inactive) |
| Cc1ccccc1C(=O)Nc1ccc(C(=O)N2CCCC(N(C)C)c3ccccc32)cc1 (stereo not given) | -6.48% [at 42.5 µM] (inactive) |
| CN(C)CCc1c[nH]c2ccc(C[C@H]3COC(=O)N3)cc12 | -2.22% [at 42.5 µM] (inactive) |
| CN1CCN(CCCN2c3ccccc3Sc3ccc(C(F)(F)F)cc32)CC1 | -15.1% [at 42.5 µM] (inactive) |
| Cc1ccc(C=O)s1 | -2.68% (inactive) |
| CC(C)(C)NSc1nc2ccccc2s1 | -0.627% (inactive) |
| CC(=O)c1cnccn1 | -2.42% (inactive) |
| C#CCN[C@@H]1CCc2ccccc21 | 15.4% [at 42.5 µM] (inactive) |
| Oc1cc(O)c(Cl)cc1Cl | -10.4% (inactive) |
| CCCCCCCCCCCCCCCCCCOS(=O)(=O)O | 0.933% (inactive) |
| COc1cc(-c2ccc(N=C=O)c(OC)c2)ccc1N=C=O | 1.02% [at 42.5 µM] (inactive) |
| CN1CCN(c2c(F)cc3c(=O)c(C(=O)O)cn4c3c2OCN4C)CC1 | 2.14% [at 19 µM] (inactive) |
| CCO[Si](CC)(OCC)OCC | 1.41% (inactive) |
| COc1ccc2c(c1)C(=O)N(CCc1ccc(S(=O)(=O)NC(=O)NC3CCCCC3)cc1)C(=O)C2(C)C | -8.96% [at 42.5 µM] (inactive) |
